Laboratory results: PubChem BioAssay (NCI)
About 83,000 compounds went through this panel and 20% of them were active in at least one assay; those are over-represented in the sample as a whole.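 In brief: 96-well plates, 48 h treatment, single concentration, percent growth endpoint.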 The source made the active and inactive calls. How the source made its calls: active means growth percent below 10; inactive means the rest.

The compounds below were run on HL-60(TB) leukemia (assay: NCI-60 one-dose screen, 48 h (100 = growth as untreated, 0 = no growth, -100 = all killed)). Settings: 10 µM unless noted.

| Compound | growth |
| --- | --- |
| O=P(O)(O)OCC1OC(n2cnc3c(NCc4ccco4)ncnc32)C(O)C1O (centres undefined) | -6.93% (active) |
| CN1C(=O)N(C)C2C1NN=c1s/c(=C\c3ccsc3)c(=O)n12 (centres undefined) | 5.85% (active) |
| O=C(/C=C/c1cccc(Cl)c1)c1cccc(OCCCCOc2cccc(C(=O)/C=C/c3cccc(Cl)c3)c2)c1 | 84.6% (inactive) |
| N#CCCN=Nc1c(O)[nH]c2ccc([N+](=O)[O-])cc12 | 96.6% (inactive) |
| O=C1Nc2c(ccc(Cl)c2Cl)/C1=C\c1cc(C(F)(F)F)cc(C(F)(F)F)c1 | -29.3% (active) |
| O=S(=O)(c1ccccc1)N1CCCN(c2nc(-c3ccccc3)nc3nc(-c4ccccc4)oc23)CC1 | 102% (inactive) |
| Nc1nc(-c2ccccc2Br)nn1-c1nc2ccccc2s1 | 99.3% (inactive) |
| C=CC1=NC(C)(C)CC(C)O1 (centres undefined) | 96.7% (inactive) |
| Nc1nc(Nc2ccccc2)c2ncn(Cc3cc4c(cc3Br)OCO4)c2n1 | -11.7% (active) |
| CC(=O)c1nn(-c2ccc(C)cc2)cc1C(=O)c1cc2c(ccc3ccccc32)oc1=O | 104% (inactive) |
| CCN(CC)CCCOc1cccc2c1C(=O)c1cccc(OCCCN(CC)CC)c1C2=O | 30.3% (inactive) |
| COc1cccc(-c2nc3sccn3c2-c2ccnc(NCCNS(=O)(=O)c3ccc(F)cc3)c2)c1 | -6.21% (active) |
| COc1c(C)c2c(c(O)c1C/C=C(\C)CCC(=O)O)C(=O)OC2 | 45.6% (inactive) |
| COc1cc2ccc(C(C)=O)cc2cc1OC | 133% (inactive) |
| COc1cc(C2=C(c3cn(C)c4ccccc34)COC2=O)cc(OC)c1OC | -1.28% (active) |
| NNc1ccc(Cl)cc1Cl | 8.29% (active) |
| C=C[C@@H]1C[C@@H]2Cc3c(C)cc(C)cc3N1O2 | 0.0364% (active) |
| Cc1ccc(CNc2c3ccccc3nc3ccccc23)cc1 | 25.5% (inactive) |
| Cc1csc(NC(c2ccc(Br)cc2)c2c(C)nc3ccccn23)n1 (centres undefined) | 102% (inactive) |
| O=C1/C(=C/c2ccc(-c3ccc(Cl)cc3)o2)SC(=S)N1CCc1ccc(O)cc1 | 8.32% (active) |

| Compound | growth |
| --- | --- |
| CCNc1ncnc2n[nH]nc12 | 94.8% (inactive) |
| CCOC(=O)/C(=C/c1ccc(OC)cc1)N(CC)CC | 98% (inactive) |
| Cc1ccc(C)c2c1sc1nc3n[nH]c(N)c3c(=N)n12 | 112% (inactive) |
| Cc1nc([P+](c2ccccc2)(c2ccccc2)c2ccccc2)c(Sc2sc(-c3ccccc3)nc2[P+](c2ccccc2)(c2ccccc2)c2ccccc2)o1 | -17.9% (active) |
| N#Cc1ccc(C(F)(F)F)nc1N1CCC(C(=O)Nc2ccc(Cl)cc2)CC1 | 70% (inactive) |
| CC(C)(C)n1cc(-c2ccnc(NCCNS(=O)(=O)c3ccc(F)cc3)c2)c(-c2cccc(O)c2)n1 | 46.6% (inactive) |
| Cc1ccc(-n2nc3n(/c2=N\C(=O)NS(=O)(=O)c2ccc(C)cc2)CCN3C2=NCCN2)cc1 | 146% (inactive) |
| O=C1C=CC2(NN=C(c3ccccc3)N2c2ccc(Cl)cc2)c2cccc(O)c21 (centres undefined) | 23.5% (inactive) |
| CC(=O)OCc1cc(-c2nc3ccccc3[nH]c2=O)nn1-c1ccc(Cl)cc1 | 84.5% (inactive) |
| COc1ccc(-c2nn(-c3ccc(NC(=O)c4ccc(Cl)c(Cl)c4)cc3)cc2-c2ccncc2)cc1Cl | 13.5% (inactive) |
| COC(=O)[C@]12CC[C@@H](C)[C@H](C)[C@@H]1C1=CC[C@@H]3[C@@]4(C)C(c5ncon5)=C[C@@](C)(CO)C4=CC[C@@]3(C)[C@]1(C)CC2 | -33.9% (active) |
| COc1ccc(-c2c3c(N)c4c(nc3nc3c2c(C)nn3-c2ccccc2)CCCC4)cc1 | 87.2% (inactive) |
| O=CN1N=C(c2ccc(Nc3ccnc4cc(Cl)ccc34)cc2)CC1c1ccccc1 (centres undefined) | -25.8% (active) |
| O=C(CN1CCNCC1)N1CCOCC1 | 68.5% (inactive) |
| CC(=O)/C=C/c1cc2cc(Cl)ccc2[nH]c1=O | 54.5% (inactive) |
| COc1ccc(-c2cc(-c3cc(OC)c(OC)c(OC)c3)nc(N3CCOCC3)c2C#N)cc1 | 51.4% (inactive) |
| COc1cc2nc(Sc3sc(N)nc3C)n(-c3ccc(Oc4ccccc4)cc3)c(=O)c2cc1OC | 78.9% (inactive) |
| CCOC(=O)C1=C(C)N=C2SC=C(c3ccccc3)N2[C@H]1c1cn[nH]c1-c1ccc(Cl)cc1 | 1.71% (active) |
| O=C1CC(c2ccc(O)c(O)c2)Oc2cc(O)c([C@@H]3O[C@H](CO)[C@@H](O)[C@H](O)[C@H]3O)c(O)c21 (some centres undefined) | 99.6% (inactive) |
